# Results from PubChem BioAssay (Tox21).
# Results filed as inconclusive are left out. Unmarked numbers belong to inactive results. Activity calls are given as the source filed them. The call rests on the fitted dose curve; in most records, active means well fitted cell-killing curve with a large enough effect in the repeat runs; inconclusive means weak or mixed curves, or effect the other way; inactive means flat fitted curve, though single readings scatter.
# Assay: cAMP Responsive Elements (CRE) small molecule antagonists, cell-based qHTS assay: qHTS cell viability counter screen (AID 2060913); further: nearly all actives have a fitted effect of over 40% in size
# Details: CRE-bla HEK293T viability, CellTiter-Glo luminescence, 5 h; series mostly up to 92.4 µM; viability change, negative = cytotoxic: at the top concentration
# Source text: U.S. Tox21 Program National Center for Advancing Translational Sciences [NCATS] Division of Preclinical Innovation [DPI] U.S. Environmental Protection Agency [EPA] National Institutes of Environmental Health Sciences [NIEHS] National Toxicology Program [NTP] U.S. Food and Drug Administration [FDA] Tox21 Assay Overview: CREB (cyclic-AMP Responsive Element Binding Protein) is a cellular transcription factor. It binds to certain DNA sequences called cAMP Responsive Elements (CRE) and regulates the transcription of the genes. […] This cell line can be used to find agonists/antagonists of the cyclic AMP signaling pathway. The activation of the report gene under culture conditions can be detected by fluorescence intensity. This cell line has been used to screen the Tox21 10K compound library to identify agonists that induce oxidative stress. The cytotoxicity of the Tox21 compound library against the CRE-bla cell line was tested in parallel by measuring the cell viability using CellTiter-Glo assay (Promega, Madison, WI) in the same wells.
# Tox21 Assay Protocol Summary: CRE-bla Hek 293T cells were suspended in assay medium (DMEM containing 10% dialyzed FBS, 0.1 mM NEAA, 1 mM sodium pyruvate and 25 mM HEPES) and dispensed at 2,000 cells/4 uL /well into 1536-well black wall/clear bottom plates using a Multidrop Combi (ThermoFisher Scientific, Waltham, MA) dispenser. After the assay plates were incubated at 37 C/5% CO2 for 18 hrs, 23 nL of compounds dissolved in DMSO, positive controls or DMSO only was transferred to the assay plate by a pintool workstation (Kalypsys, San Diego, CA), followed by addition of 1 uL of 1.25uM NKH477 (0.25 uM as final concentration) in assay medium using a Flying Reagent Dispenser (Aurora Discovery, San Diego, CA). The plates were incubated at 37 C and 5% CO2 for 3 hrs. Then 1 uL of LiveBLAzer B/G FRET substrate (Invitrogen, Carlsbad, CA) was added to each well using Bioraptr Flying Reagent Dispenser (FRD, Aurora Discovery, San Diego, CA). The plates were incubated at room temperature for 2 h, then fluorescence intensities were measured using an Envision plate reader (PerkinElmer, Shelton, CT) at Excitation 405nm, Emission 460nm and 530nm. The % activity was determined from the ratio of 460nm/530nm. For cell viability readout that measures cytotoxicity, 4 uL /well of CellTiter-Glo reagent was added into the assay plates using Bioraptr FRD. After 30 min incubation at room temperature, the luminescence intensity in the assay plates was measured using a ViewLux (PerkinElmer, Shelton, CT) plate reader.
# On the % scale 0 is the no-effect control and ±100 the full control effect.
Compound,"viability change, negative = cytotoxic",Potency
CCOC(C)=O,10.5%,–
C[C@H](CCC(=O)NCC(=O)O)[C@H]1CC[C@H]2[C@@H]3[C@H](O)C[C@@H]4C[C@H](O)CC[C@]4(C)[C@H]3C[C@H](O)[C@]12C,3.87%,–
CCc1cccc(C)c1N(C(=O)CS(=O)(=O)O)C(C)COC (stereo not given),9.63%,–
CC1C2CC(CC2C2CCCC(O)C2)C1(C)C (stereo not given),-18%,–
CC(Cc1ccccc1)(NC(=O)CN)c1ccccc1 (stereo not given),3.42% [at 42.5 µM],–
c1cnc(N2CCN(Cc3ccc4c(c3)OCO4)CC2)nc1,0.145% [at 42.5 µM],–
CC(C)=CCC[C@H](C)CCO,10.7%,–
COc1cc(C(=O)NS(=O)(=O)c2ccccc2C)ccc1Cc1cn(C)c2ccc(NC(=O)OC3CCCC3)cc12,-7.14% [at 42.5 µM],–
CCCCC/C=C/CC1CC(=O)OC1=O (stereo not given),4.73%,–
CC(Cc1cccc(C(F)(F)F)c1)NCCOC(=O)c1ccccc1 (stereo not given),-14.8% [at 42.5 µM],–
CCCCCCCCOCCC#N,1.03%,–
CC1(C)S[C@@H]2[C@H](NC(=O)Cc3ccccc3)C(=O)N2[C@H]1C(=O)O (tested in a mixture with another compound),6.06% [at 42.5 µM],–
COC(=O)CCCCCCCCC(=O)OC,0.756%,–
C=CC(C)(O)CCCC(C)CCCC(C)CCCC(C)C (stereo not given),0.297%,–
CCOc1ccccc1OCCN[C@H](C)Cc1ccc(OC)c(S(N)(=O)=O)c1,1.78% [at 42.5 µM],–
O=C1OC2(c3cc(Br)c(O)c(Br)c3Oc3c2cc(Br)c(O)c3Br)c2c(Cl)c(Cl)c(Cl)c(Cl)c21,–,inactive
CCn1cc(C(=O)O)c(=O)c2cc(F)c(N3CCN(C)CC3)cc21,3.1% [at 18.9 µM],–
CCCCOC(O)CC (stereo not given),5.28%,–
CC/C=C1/OC(=O)c2ccccc21,0.406%,–
O=C1OC(=O)C2CC=CCC12 (stereo not given),-2.06%,–

Compound,"viability change, negative = cytotoxic",Potency
C=CCCCCCC,-2.18%,–
CCCC(=O)OCC,0.903%,–
CC1CCN(CCCC(=O)c2ccc(F)cc2)CC1,0.273% [at 42.5 µM],–
C=C1CC/C=C(\C)CC[C@@H]2[C@@H]1CC2(C)C,2.98%,–
C=CC(=O)[O-].C=CC(=O)[O-].[Zn+2],8.5%,–
NS(=O)(=O)c1ccc(NC(=O)CCC(=O)O)cc1,-2.03% [at 42.5 µM],–
C[C@]12CCC(=O)C=C1CC[C@@H]1[C@@H]2CC[C@@]2(C)[C@H]1CC[C@]2(O)C(=O)CO,-1.54% [at 42.5 µM],–
CCCCCCCOC(C)=O,9.11%,–
Cc1cccc(Cl)c1,1.44%,–
CCCCN1C(=O)[C@@H]([C@H](O)C2CCCCC2)NC(=O)C12CCN(Cc1ccc(Oc3ccc(C(=O)O)cc3)cc1)CC2,5.34%,–
CCOc1ccc(C(=O)OCCN(CC)CC)cc1,-0.75% [at 42.5 µM],–
O=C(O)c1cccc(Oc2ccccc2)c1,1.17%,–
O=C(c1ccc(Cl)cc1)c1ccc(Cl)cc1,-5.75%,–
CC1c2ccccc2CN1NC(=O)c1ccc(Cl)c(S(N)(=O)=O)c1 (stereo not given),13.1% [at 42.5 µM],–
CCCCCCC/C=C/C=O,-2.17%,–
O=C(O)/C=C(\CC(=O)O)C(=O)O,-6.05% [at 42.5 µM],–
CCCCCCCCCCCCCCC(=O)O,0.0737%,–
Cc1cccn2c(=O)c(-c3nnn[nH]3)cnc12,-1.68% [at 18.9 µM],–
ClC(Cl)Cl,14.1%,–
O=C(O)c1ccc(OCCN2CCCCC2)cc1,-1.02% [at 42.5 µM],–
